The source made the active and inactive calls. Entries that show only a call come without a potency. Calls follow the shape of the dose curve; as a rule, active = well fitted activation curve with a large enough effect in the repeat runs; inconclusive = weak or mixed curves; inactive = flat fitted curve, though single readings scatter.

This note sets out measurements from PubChem BioAssay (Tox21).

The assay can be described thus: Caspase-3/7 induction in CHO-K1 cells by small molecules, qHTS assay (AID 1346980). Also: nearly all actives have a fitted effect of over 15% in size. Particulars: CHO-K1 caspase-3/7 induction, Caspase-Glo luminescence, 17 h; series mostly up to 92.4 µM. The source says: National Center for Advancing Translational Sciences [NCATS]
NIH Chemical Genomics Center [NCGC]
U.S. Environmental Protection Agency [EPA]
National Institutes of Environmental Health Sciences [NIEHS]
National Toxicology Program [NTP]
Apoptosis is a process of programmed cell death and plays a central role in the development of multicellular organisms. It is a highly regulated process and induces cell death by activating caspases, which are the members of cysteine aspartic acid-specific protease (caspase) family. Caspases involved in apoptosis are classified by their mechanism of action as initiator caspases (caspase-2, -8, -9 and -10) and executioner caspases (caspase-3, -6, and -7). Inhibition of apoptosis results in number of cancers, autoimmune diseases, inflammatory diseases and viral infection. To identify small molecule compounds that induce apoptosis, a homogeneous, luminescent Caspase-Glo 3/7 assay was used. Wild type CHO-K1 cells were used to screen Tox21 libraries for identifying caspase-3/7 activity inducers.
CHO-K1 cells were dispensed at 1,500 per well in 5uL of culture medium into white solid bottom 1536-well plates (Corning Life Sciences, Corning, NY) using a Multidrop Combi (Thermo Scientific, Waltham, MA) dispenser. The assay plates were incubated at 37 C and 5% CO2 for 5hr, and then 23nL of compounds dissolved in DMSO and positive control were transferred using a Pintool station (Wako, San Diego, CA). The assay plates were incubated at 37C and 5% CO2 for 17hr. For caspase-3/7 activity read, 4uL of Caspase-Glo 3/7 reagent (Promega Corporation, Madison, WI) was added to each well of the assay plates using Flying Reagent Dispenser (FRD, Aurora Discovery, San Diego, CA) and incubated the assay plates at room temperature for 30min. The luminescence signal was quantified using a ViewLux plate reader (Perkin Elmer, Shelton, CT).
`CN1Cc2c(N)cccc2C(c2ccccc2)C1` (stereo not given): the Potency entry was “inactive”.
The value for `CCOC(=O)CC(=O)OCC` was “inactive”; that for `C[Si](C)(C)N[Si](C)(C)C` was “inactive”.
The entry for `CC(=O)CC(=O)N(C)C` is “inactive”.
On to `COc1ccc2cc3[n+](cc2c1OC)CCc1cc2c(cc1-3)OCO2`, for which the Potency result was “inactive”.
Regarding `CCCCCCCCC(=O)O`, the Potency result was “inactive”.
As for `CC(=O)C(C)C`, the Potency entry is “inactive”.
For `CN=C(NC#N)NCCSCc1nc[nH]c1C`, the Potency entry was “inactive”.
As for `O=C(Cl)c1ccc(C(=O)Cl)cc1`, the Potency entry was “inactive”.
For `Cc1ncc(CO)c(CO)c1O`, the Potency entry is “inactive”.
For the molecule `CCCCCCCC(=O)O`, the Potency result is “inactive”.
For the molecule `Cc1ccc(C(C)C)cc1`, the Potency entry is “inactive”.
As for `CC(=O)OC(C)(C)C1CC=C(C)CC1` (stereo not given), the Potency result is “inactive”.
The value for `CCCCC(=O)O` was “inactive”; that for `CCCCCCCCCCCC(=O)N(C)CC(=O)O` was “inactive”; that for `NC(N)=S` was “inactive”.
As to `CCCN(CCC)C(=O)SCC`, the Potency result is “inactive”.
As to `Cc1ccccc1Cl`, the Potency result is “inactive”.
`COC(=O)CCCCC(=O)OC`: the Potency entry was “inactive”.
For the molecule `CCCCC(CC)COC(=O)c1ccc(C(=O)OCC(CC)CCCC)cc1` (stereo not given), the Potency entry is “inactive”.
For `CC(=O)OCCC(C)C`, the Potency result was “inactive”.
The entry for `C=CC(=O)NCOCCCC` is “inactive”; for `CCN(CC)CCNC(=O)c1ccc(N)cc1` it is “inactive”; for `COc1c2ccoc2cc2oc(=O)ccc12` it is “inactive”.
As for `O=C1OC(=O)c2c(Cl)c(Cl)c(Cl)c(Cl)c21`, the Potency entry is “inactive”.
On to `CN1CCCC1=O`, for which the Potency entry is “inactive”.
Turning to `O=Cc1ccc(CO)o1`, the Potency result was “inactive”.
Turning to `C=CC(C)(C)C`, the Potency entry is “inactive”.
Consider `CCCCCC(C)=O`, for which the Potency result was “inactive”.
The entry for `CC(C)(CO)CO` is “inactive”.
`CCCOC(=O)NCCCN(C)C`: the Potency entry is “inactive”.
Consider `CCCCCCC(=O)O`, for which the Potency result was “inactive”.
Turning to `Cc1cc(CC(=O)O)n(C)c1C(=O)c1ccc(Cl)cc1`, the Potency entry was “inactive”.
For the molecule `CC1(C)[C@@H](O[C@H]2O[C@H](C(=O)O)[C@@H](O)[C@H](O)[C@H]2O[C@@H]2O[C@H](C(=O)O)[C@@H](O)[C@H](O)[C@H]2O)CC[C@]2(C)[C@H]3C(=O)C=C4[C@@H]5C[C@@](C)(C(=O)O)CC[C@]5(C)CC[C@@]4(C)[C@]3(C)CC[C@@H]12`, the Potency result is “inactive”.
For `NC(=O)c1ncn([C@@H]2O[C@H](CO)[C@@H](O)[C@H]2O)n1`, the Potency entry is “inactive”.
The value for `CC(C=O)Cc1ccc(C(C)(C)C)cc1` (stereo not given) was “inactive”; that for `CC(=O)c1nccs1` was “inactive”.
On to `OCC(CO)(CO)CO`, for which the Potency result was “inactive”.
On to `Cc1cccc(C)c1[N+](=O)[O-]`, for which the Potency entry was “inactive”.
In the case of `Nc1cccc(N)n1`, the Potency entry is “inactive”.
